From PubChem BioAssay
This is a sample that favours compounds with a hit; in the whole collection about 11% have one here.
G9a inh: inhibitors of human histone lysine methyltransferase G9a. Potency, µM (highest dose often 102 µM), for the others: at the highest dose activity, negative = inhibition, most hits filed as inhibitors. actives 8.8% (n = 350,000). G9a H3K9 monomethylation, AlphaScreen, 2 h. AID 504332; further: potency means the concentration at half of the fitted maximal effect; on the % scale 0 is the no-effect control and ±100 the full control effect; nearly all actives have a fitted effect of over 75% in size
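Step 1: enzyme (final 20 nM) with compound, 15 min RT. Step 2: substrate peptide 500 nM and SAM 20 uM, 2 h RT. Step 3: anti-H3K9me1 antibody and AlphaScreen beads, 10 min, then plate read.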
JMJD2A Tudor inh: blocks the human JMJD2A Tudor domain; O75164; AlphaScreen JMJD2A-Tudor / H3K4me3 peptide binding; Potency, µM (titrated, usually from 114 µM), for the others: top-dose activity change, negative = inhibition, most hits filed as inhibitors; actives 4.4% (n = 390,000); further: potency means the concentration at half of the fitted maximal effect; on the % scale 0 is the no-effect control and ±100 the full control effect; nearly all actives have a fitted effect of over 50% in size
HP1b chromo inh: HP1-beta chromodomain-methylated histone interaction inhibition; actives 0.56% (n = 390,000); AlphaScreen HP1-beta / biotin-H3K9me3 peptide binding; Potency, µM (top dose mostly 114 µM), inactives show at the top dose activity change, negative = inhibition, usual class: inhibitors; P83916; AID 540317; further: potency means the concentration at half of the fitted maximal effect; nearly all actives have a fitted effect of over 70% in size
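HP1-beta protein (50 nM final) preincubated 30 min at room temperature with biotinylated H3(1-18)K9me3 peptide (50 nM) in PBS pH 7.4, 0.01% Tween-20, then compound added for 30 min. AlphaScreen streptavidin donor/nickel chelate acceptor beads (10 ug/mL final), 30 min dark, luminescence read.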
BAZ2B inh: inhibitors of human BAZ2B bromodomain; actives 4.4% (n = 360,000); Q9UIF8; AlphaScreen BAZ2B-H3K14Ac peptide displacement; Potency, µM (titrated, usually from 114 µM), without a hit: top-dose activity change, negative = inhibition, hits mostly inhibitors; further: potency means the concentration at half of the fitted maximal effect; on the % scale 0 is the no-effect control and ±100 the full control effect; nearly all actives have a fitted effect of over 60% in size
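AlphaScreen displacement: compounds (up to 110uM) incubated 30 min at room temperature with a preformed 50 nM BAZ2B/50 nM biotinylated H3K14Ac peptide complex in PBS pH 7.4 with Tween-20. Donor and acceptor beads at 10 ug/mL final added, 20 min light-protected before reading.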
PI5P4K alpha inh: inhibitors of human PI5P4K alpha | max response, % | P48426 | actives 1.2% (n = 330,000) | PI5P4Kalpha enzyme, ADP-Glo luminescence, 60 min; stronger effect = lower value; active means max response of -50% or lower; inconclusive means between -30% and -50%; inactive means -30% or higher; further: value at the top dose of about 77 µM; on the % scale 0 is the no-effect control and ±100 the full control effect
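Luminescence from ADP-Glo served as readout of PI5P4Kalpha activity in a qHTS format. Reaction: enzyme, substrate, compound, ATP at 5 microM final, 60 min at RT.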
L3MBTL1 block: blocks human L3MBTL1 | Q9Y468 | AlphaScreen L3MBTL1–H3K9me1 peptide binding | Potency, µM (doses to about 57.1 µM), without a hit: top-dose activity, negative = inhibition, hits mostly inhibitors | actives 0.66% (n = 230,000) | AID 485360; further: potency means the concentration at half of the fitted maximal effect; on the % scale 0 is the no-effect control and ±100 the full control effect; nearly all actives have a fitted effect of over 60% in size
Target sequence (Q9Y468 whole entry, looked up): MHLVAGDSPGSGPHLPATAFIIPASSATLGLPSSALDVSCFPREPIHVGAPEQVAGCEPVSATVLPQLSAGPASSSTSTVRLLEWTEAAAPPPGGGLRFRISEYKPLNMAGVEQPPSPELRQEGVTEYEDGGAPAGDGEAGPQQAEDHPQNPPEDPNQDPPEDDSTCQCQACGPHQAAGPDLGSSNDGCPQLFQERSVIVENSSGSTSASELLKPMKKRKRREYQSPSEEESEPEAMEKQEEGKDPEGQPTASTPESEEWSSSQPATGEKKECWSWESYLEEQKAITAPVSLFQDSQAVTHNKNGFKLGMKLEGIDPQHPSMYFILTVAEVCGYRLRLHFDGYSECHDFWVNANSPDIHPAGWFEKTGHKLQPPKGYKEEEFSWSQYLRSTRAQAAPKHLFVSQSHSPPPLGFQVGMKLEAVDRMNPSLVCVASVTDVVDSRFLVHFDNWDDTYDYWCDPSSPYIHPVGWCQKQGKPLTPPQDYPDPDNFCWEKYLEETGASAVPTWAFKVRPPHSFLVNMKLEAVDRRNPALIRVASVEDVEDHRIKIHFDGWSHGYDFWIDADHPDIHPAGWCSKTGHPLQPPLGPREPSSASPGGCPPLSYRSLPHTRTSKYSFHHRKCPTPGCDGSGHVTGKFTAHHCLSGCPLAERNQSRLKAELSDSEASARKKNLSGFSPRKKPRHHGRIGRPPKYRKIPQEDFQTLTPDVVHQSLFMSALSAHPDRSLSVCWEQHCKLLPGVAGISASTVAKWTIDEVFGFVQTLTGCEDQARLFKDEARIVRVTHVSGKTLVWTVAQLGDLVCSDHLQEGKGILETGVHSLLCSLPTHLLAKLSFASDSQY
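L3MBTL1 50 nM + b-AHA-H3(1-15)K9me1 75 nM, 30 min RT; compound added, 30 min RT; streptavidin donor/Ni-chelate acceptor beads 10 ug/mL each final, 30 min RT dark; AlphaScreen read.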
The depositor's hits bear a star; ? = inconclusive; / = no result shown; ! = not active in a repeat; [ ] = remark or other dose. Unless noted, the call rests on the fitted dose curve; in most records, active means well fitted inhibition curve with a large enough effect; inconclusive means small, poorly fitted or top-dose-only effect; inactive means no such curve, though single readings can be large or run the other way.

SMILES | G9a inh | JMJD2A Tudor inh | HP1b chromo inh | BAZ2B inh | PI5P4K alpha inh | L3MBTL1 block
COc1ccccc1CCC(=O)Oc1ccc(C#N)cc1OC | 25µM* | 42% | 117% | 2% | 6 | /
CCCSc1nnc(NC(=O)Cc2coc3cc(C)ccc23)s1 | -4%[59 µM] | -13% | 33% | 2% | / | /
CN(C)C=Nc1nonc1-c1ccccc1 | 9% | -2% | 42% | 4% | 2 | 3%
CC1CCc2c(sc(NC(=O)CSc3ncn[nH]3)c2C#N)C1 (stereo unspecified) | 12%[59 µM] | -8% | 45% | -7% | 4 | 1%
COc1ccc2[nH]c(C)c(CCNC(=S)Nc3ccccc3OC)c2c1 | 56µM* | ? | 1% | / | 0 | /
CCOC(=O)c1c(NC(=O)c2cc(C(C)C)on2)sc(C(C)=O)c1C | 7.9µM*! | 2% | -4% | -18% | 2 | /
CC1(C)OC(=O)C2(Cc3cc(C(F)(F)F)ccc3N3CCCCC32)C(=O)O1 (stereo unspecified) | / | -18%[57.1 µM] | 21%[57 µM] | / | / | /
C=CCn1c(-c2ccc(Cl)cc2)cnc1SC(C)C(=O)NC(N)=O (stereo unspecified) | ? | -25% | -10% | -34% | -1 | /
O=C1/C(=C/c2ccco2)SC(=S)N1C1CCS(=O)(=O)C1 (stereo unspecified) | 45µM* | ? | -15% | 50µM* | ? | ?
COc1cc2c(cc1OC)[C@@H](Cc1ccc(OCCC#N)cc1)N(C)CC2 | 35µM* | -2% | 7% | 5% | 2 | /
COC(=O)C(C)Sc1nc2c(c(=O)n(C)c(=O)n2C)n1CCC(C)C (stereo unspecified) | 79µM* | 12% | 20% | -2% | 4 | 3%
O=C1c2cccnc2C(O)N1Cc1cccs1 (stereo unspecified) | 0%[59 µM] | -6% | 25% | -4% | / | -11%
O=C(NC1CC(=O)N(c2ccc(F)cc2)C1)C1CCCC1 (stereo unspecified) | 4%[59 µM] | 1% | 15% | -1% | / | /
CCOC(=O)CN1C(=O)C(O)=C(C(C)=O)C1c1ccc(F)cc1 (stereo unspecified) | 35µM* | -35% | 2% | 71µM* | 5 | 0%
c1ccc2c(OCCCN3CCCCCC3)cccc2c1 | / | 22µM* | ? | 56µM* | -16 | 0%
Cc1cc2oc(C(=O)N(Cc3ccc(N(C)C)cc3)Cc3ccco3)c(C)c2cc1Cl | 13µM* | 13µM* | ? | 13µM* | / | /
Cc1ccc(N(CC(=O)NCc2ccc(OC(C)C)cc2)S(=O)(=O)N(C)C)cc1 | 8%[59 µM] | 3% | 23% | 6% | / | /
COc1ccc(CNc2ncnc3c2c(-c2ccccc2)cn3-c2ccc(C)c(Cl)c2)cc1 | -4%[59 µM] | -9% | 14% | -27% | / | /
COc1ccccc1NC(=O)C1C2C=CC(O2)C1C(=O)O (stereo unspecified) | 50µM* | / | / | ? | / | -4%
CC(=O)c1ccc(NC(=O)COC(=O)c2ccccc2N=Nc2ccc(N(C)C)cc2)cc1 | 13µM* | 13µM* | 32µM* | 5µM* | 7 | ?
CC(=O)C(Sc1ccc2nnc(-c3cccnc3)n2n1)C(C)=O | 71µM* | -14% | 57% | / | -6 | /
CCn1c(=O)cc(SCC(=O)NCCc2cc(OC)ccc2OC)c2ccccc21 | 1%[59 µM] | -16% | 22% | -2% | / | /
Cc1cccc(Cn2cnc3c(cnn3-c3ccc(Cl)cc3)c2=O)c1 | 4%[59 µM] | -1% | 33% | -2% | / | /
O=C(NC(=S)Nc1ccccc1[N+](=O)[O-])c1ccccc1 | 25µM* | ? | ? | -18% | -6 | ?
C#CCOCCOCCOCCNc1nc(N2CCOCC2)nc(N2CCN(C(=O)Cn3cc(CCCN=C(N)N)nn3)CC2)n1 | ? | -4% | 30% | -2% | 4 | 8%
SMILES | G9a inh | JMJD2A Tudor inh | HP1b chromo inh | BAZ2B inh | PI5P4K alpha inh | L3MBTL1 block
O=C(Cc1ccccc1)NCC(=O)OCC(=O)c1cccc2ccccc12 | / | -6%[57.1 µM] | 17%[57 µM] | / | / | /
CCn1ccc2cc(S(=O)(=O)N3CCC(C(=O)NCc4ccc(OC(C)C)cc4)CC3)ccc21 | -2%[59 µM] | -16% | 13%[57 µM] | -3% | / | /
Cc1nc(N)sc1-c1csc(Nc2ccc(S(N)(=O)=O)cc2)n1 | ? | ? | -3% | 50µM* | ? | -11%
O=C(O)c1ccc(-c2nc(-c3ccc(Cl)c(Cl)c3)cs2)cc1 | -34% | -11% | 40% | -12% | -3 | /
O=C(c1cnn(-c2ccc(F)cc2)c1-n1cccc1)N1CCN(c2ccccc2)CC1 | ? | -13% | 27% | -6% | / | /
CC(=O)NS(=O)(=O)c1ccc(NC(=S)Nc2ccccc2)cc1 | 2% | 9% | 50% | -4% | -8 | 3%
COc1ccc(Cl)cc1/C=C1/C(=O)ON=C1C | ? | -29% | 13% | -27% | -4 | /
Cc1nnc(N2CCN(C(=O)Nc3cccc(C(F)(F)F)c3)CC2)c2nn(-c3ccccc3)c(C)c12 | 3%[59 µM] | -24% | -17% | -14% | / | /
Cc1cccc(N2CCN(C(=O)CN3CCOc4ccccc43)CC2C)c1 (stereo unspecified) | 50µM* | ? | -15% | ? | -10 | /
COc1cc(/C=N/Nc2cccc(C)c2)ccc1OC(=O)c1cccs1 | 10µM* | ? | 15% | -38% | -7 | -1%
COc1ccccc1N1CCN(C(=O)c2sc3nc(C)nc(N4CCN(c5ccccn5)CC4)c3c2C)CC1 | 25µM* | ? | -2% | ? | -3 | /
O=C(N/N=C/c1cc(Br)cc(Br)c1O)c1cccc(N2CCCC2=O)c1 | 4% | 89µM* | 35% | ? | -13 | ?
Cc1csc(=Nc2ccccc2)n1C | ? | -13% | 29% | 50µM* | 3 | -6%
O=C(NCC1CCN(C(=O)c2cccc([N+](=O)[O-])c2)CC1)c1cccc([N+](=O)[O-])c1 | 0% | -9% | -14% | -1% | 6 | /
Cc1ccccc1-n1nc2c(c1NC(=O)c1cc3ccccc3o1)CS(=O)(=O)C2 | 45µM* | -22% | 15% | -3% | -28 | -6%
Cc1ccc(NC2c3ncccc3C(=O)N2Cc2cccs2)cc1 (stereo unspecified) | 45µM* | 14µM* | -10% | / | 3 | /
C=C(C)CCC1(C)NC(=O)N(c2ccccc2)N1 (stereo unspecified) | ? | -2% | 26% | -19% | -12 | -14%
NS(=O)(=O)c1ccc(Nc2nc(-c3ccc(O)cc3)cs2)cc1 | ? | ? | -10% | -35% | / | /
O=[N+]([O-])c1ccc(Sc2ccc(Cl)c(Cl)c2)nc1 | ? | ? | -23% | 22µM* | / | -4%
Cc1ccc(Sc2ccc(N3CCC(C(=O)Nc4ccc(C)c(F)c4)CC3)nn2)cc1 | 6%[59 µM] | -9% | 22% | 1% | / | /
